This is part of a sample that, as a whole, favours compounds with a hit. Of some 83,000 tested, about 20% had one in any assay.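 Activity criterion: percent growth below 10, measured after cells in 96-well plates were exposed to a single compound concentration for 48 hours.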 Values without a mark were called inactive. Calls of active or inactive are those of the source.

Test systems include SK-MEL-2 melanoma; EKVX NSCLC; SN12C renal; UO-31 renal; TK-10 renal; ACHN renal; CAKI-1 renal; A498 renal; CCRF-CEM leukemia; MOLT-4 leukemia; RPMI-8226 leukemia; OVCAR-8 ovarian; OVCAR-5 ovarian; OVCAR-4 ovarian; SK-OV-3 ovarian; IGROV1 ovarian; OVCAR-3 ovarian; HS 578T breast; NCI/ADR-RES ovarian.
Common to all, as to experiment: NCI-60 one-dose screen, 48 h (100 = growth as untreated, 0 = no growth, -100 = all killed)
Common to all, as to details: 10 µM unless noted

In the case of `CCc1ccccc1-n1c(N)c(C#N)c(-c2ccc(N(C)C)cc2)c(C#N)c1=O`, the growth in the assay on SK-MEL-2 melanoma was 112%; with EKVX NSCLC, 90.4%; in the assay on SN12C renal it was 96.8%; in the assay with UO-31 renal, 85.3%; in the assay on TK-10 renal it was 99.6%; with ACHN renal, 94.8%. The growth with CAKI-1 renal was 93.6%; in the assay on A498 renal it was 94.2%; in the assay with CCRF-CEM leukemia, -30.8% (active); in the assay with MOLT-4 leukemia, 117%; with RPMI-8226 leukemia it was 74.7%; in the assay with OVCAR-8 ovarian it was 101%. Further, the growth was 97% with OVCAR-5 ovarian; 99% in the assay with OVCAR-4 ovarian; 107% in the assay with SK-OV-3 ovarian; 90.8% with IGROV1 ovarian; 97% in the assay on OVCAR-3 ovarian; 92.2% with HS 578T breast. Besides, the growth in the assay with NCI/ADR-RES ovarian is 94.8%.

`COc1ccc(C(=NN=C(N)N)c2ccc(OC)cc2)cc1`: the growth with SK-MEL-2 melanoma is 32.3%; in the assay on EKVX NSCLC it was 81.9%; in the assay on SN12C renal, 49.9%; in the assay with UO-31 renal, 62.4%; in the assay on TK-10 renal, 40.1%; in the assay with ACHN renal, 37.6%. Also, the growth in the assay with CAKI-1 renal was 73.4%; in the assay on A498 renal, 66.7%; in the assay on CCRF-CEM leukemia, 60%; in the assay with MOLT-4 leukemia, 40%; in the assay on RPMI-8226 leukemia it was 49.4%; in the assay on OVCAR-8 ovarian it was 56.7%. The growth is 69.1% in the assay on OVCAR-5 ovarian; 39.3% with OVCAR-4 ovarian; 11% with SK-OV-3 ovarian; 36.3% in the assay with IGROV1 ovarian; 17% in the assay on OVCAR-3 ovarian; 65% in the assay with HS 578T breast. Moreover, in the assay on NCI/ADR-RES ovarian, the growth is 83.5%.

For `CN(C)CCNc1nc2ccccc2c2c1c1c(n2Cc2ccccc2)-c2ccccc2C1=O`, the growth is -74.6% (active) in the assay on SK-MEL-2 melanoma; -87.8% (active) in the assay with EKVX NSCLC; -89.1% (active) in the assay with SN12C renal; -77.8% (active) in the assay on UO-31 renal; -80% (active) in the assay with TK-10 renal; -98.4% (active) in the assay on ACHN renal. Further, the growth is -80.1% (active) with CAKI-1 renal; -96.4% (active) in the assay with A498 renal; -60.6% (active) in the assay on CCRF-CEM leukemia; -84.3% (active) in the assay with MOLT-4 leukemia; -72.7% (active) in the assay on RPMI-8226 leukemia; -53% (active) in the assay with OVCAR-8 ovarian. The growth was -74.7% (active) with OVCAR-5 ovarian; -93.6% (active) in the assay on OVCAR-4 ovarian; -92.5% (active) in the assay with SK-OV-3 ovarian; -72.9% (active) in the assay with IGROV1 ovarian; -79.2% (active) in the assay on OVCAR-3 ovarian; -90.4% (active) in the assay with HS 578T breast. Moreover, in the assay with NCI/ADR-RES ovarian, the growth was -72.6% (active).

`C=CCNc1nc(NN2C(=O)c3cccc4cccc(c34)C2=O)nc(-n2cnc3ccccc32)n1`: the growth in the assay with SK-MEL-2 melanoma was 98.9%; with EKVX NSCLC it was 62.8%; in the assay with SN12C renal it was 60.4%; with UO-31 renal it was 14.3%; in the assay with TK-10 renal it was 102%; in the assay with ACHN renal, 64.8%. For the same compound, the growth is 51.5% in the assay on CAKI-1 renal; 32.4% in the assay on A498 renal; 83.8% in the assay with CCRF-CEM leukemia; 56% with MOLT-4 leukemia; 65.7% in the assay on RPMI-8226 leukemia; 81.5% with OVCAR-8 ovarian. Besides, the growth in the assay with OVCAR-5 ovarian was 77.2%; in the assay with OVCAR-4 ovarian, 52.5%; in the assay on SK-OV-3 ovarian, 40.9%; in the assay with IGROV1 ovarian, 46.7%; in the assay on OVCAR-3 ovarian, 84.5%; in the assay with HS 578T breast, 35.9%. The growth in the assay on NCI/ADR-RES ovarian is 72%.

With `O=C(c1ccccc1)c1c(/C=C/c2ccccc2)nc2ccccc2c1/C=C/c1ccc(Br)cc1`, the growth in the assay on SK-MEL-2 melanoma was 110%; in the assay on EKVX NSCLC, 102%; with SN12C renal, 92.7%; with UO-31 renal, 68.2%; in the assay with TK-10 renal it was 107%; in the assay with ACHN renal, 97%. The growth was 80.9% with CAKI-1 renal; 79.9% in the assay with A498 renal; 97% in the assay on CCRF-CEM leukemia; 94.6% in the assay with MOLT-4 leukemia; 104% with RPMI-8226 leukemia; 102% in the assay on OVCAR-8 ovarian. For the same compound, the growth with OVCAR-5 ovarian was 103%; in the assay on OVCAR-4 ovarian it was 88%; in the assay with SK-OV-3 ovarian, 96.3%; in the assay with IGROV1 ovarian it was 103%; with OVCAR-3 ovarian, 89.4%; with HS 578T breast it was 91.3%. For the same compound, in the assay on NCI/ADR-RES ovarian, the growth is 102%.

Consider `O=C(N/N=C/C=C/c1ccc([N+](=O)[O-])o1)c1cc2ccccc2cc1O`, for which the growth is -44.6% (active) with SK-MEL-2 melanoma; -15.9% (active) with EKVX NSCLC; -10.7% (active) in the assay with SN12C renal; -71.9% (active) with UO-31 renal; 2.31% (active) in the assay on TK-10 renal; -3% (active) with ACHN renal. The growth in the assay with CAKI-1 renal is 12.7%; in the assay with A498 renal, -82.4% (active); in the assay with CCRF-CEM leukemia, 5.15% (active); in the assay on MOLT-4 leukemia, 4.89% (active); in the assay on RPMI-8226 leukemia it was -11.2% (active); with OVCAR-8 ovarian it was 0.564% (active). Besides, the growth was -1.58% (active) with OVCAR-5 ovarian; -100% (active) with OVCAR-4 ovarian; -13.5% (active) with SK-OV-3 ovarian; -62.6% (active) with IGROV1 ovarian; -54.8% (active) in the assay with OVCAR-3 ovarian; -4.48% (active) with HS 578T breast. In the assay with NCI/ADR-RES ovarian, the growth was 0.815% (active).

Regarding `CCCCCCCCCCCCCCCCCC1=NCCN1CCOC1=C(Cl)C(=O)c2ccccc2C1=O`, the growth in the assay with SK-MEL-2 melanoma is 85.3%; in the assay with EKVX NSCLC it was 86.7%; with SN12C renal it was 78.9%; with UO-31 renal it was 42.6%; in the assay on TK-10 renal, 78.9%; in the assay with ACHN renal, 30.2%. The growth in the assay on CAKI-1 renal was 8.77% (active); in the assay with A498 renal, 99.7%; in the assay with CCRF-CEM leukemia, 57%; in the assay on MOLT-4 leukemia it was 71.7%; with RPMI-8226 leukemia, 33.1%; in the assay with OVCAR-8 ovarian it was 75%. The growth is 115% in the assay with OVCAR-5 ovarian; -5.67% (active) in the assay with OVCAR-4 ovarian; 99.9% in the assay on SK-OV-3 ovarian; 67% in the assay on IGROV1 ovarian; 23.4% in the assay on OVCAR-3 ovarian; 90.1% with HS 578T breast. Moreover, the growth in the assay with NCI/ADR-RES ovarian was 81.7%.

For the compound `O=C1CCC2=C3C4CCCCC4C(=O)C4CCCC(OC2C1)C34` (configuration not stated), the growth is 3.05% (active) with SK-MEL-2 melanoma; 97.2% in the assay on EKVX NSCLC; 14.1% with SN12C renal; -43.5% (active) in the assay on UO-31 renal; 64.3% with TK-10 renal; -23.3% (active) in the assay on ACHN renal. The growth with CAKI-1 renal is -27.2% (active); in the assay on A498 renal, 104%; in the assay with CCRF-CEM leukemia it was 15.6%; in the assay on MOLT-4 leukemia, 7.03% (active); with RPMI-8226 leukemia it was -4.93% (active); in the assay on OVCAR-8 ovarian, 6.21% (active). Besides, the growth is 108% in the assay with OVCAR-5 ovarian; 22.1% in the assay on OVCAR-4 ovarian; 78.4% with SK-OV-3 ovarian; -2.77% (active) in the assay with IGROV1 ovarian; -28.8% (active) in the assay with OVCAR-3 ovarian; 26.5% in the assay on HS 578T breast. Also, the growth with NCI/ADR-RES ovarian is 3.01% (active).

For the origin of these results see PubChem BioAssay (NCI).
